Source: the emibetuzumab library of Makowski et al. (2022)
This is one part of the list. No count for the full screen is at hand.

B1: VH:VL chains; a variant is named by its letters at X, in order (parent)
chain 1: QVQLVQSGAEVKKPGASVKVSCKASGYTFTDYXMHWVRQAPGQGLEWMGXVNPNXXXTTYNQKFEGRVTMTTDTSTSTAYMELRSLRSDDTAVYYCARXNXLDXWGQGTTVTVSS
chain 2: DIQMTQSPSSLSASVGDRVTITCSVSSSVSSIYLHWYQQKPGKAPKLLIYSTSNLASGVPSRFSGSGSGTDFTLTISSLQPEDFATYYCQVYSGYPLTFGGGTKVEIK

Variants of: B1
Assay: yeast display scFab, FACS + sequencing
Details: with MET
Outline: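 A heavy-chain CDR mutant scFab library on yeast was enriched magnetically with HGFR-Fc-coated Protein A beads for two rounds and then by FACS after labelling with 1 nM HGFR-Fc and anti-Myc in PBSB with 1% milk for 3 h at room temperature, gating the top 50% antigen-positive cells. Antigen binding was judged positive if a sequence turned up in both antigen-positive deep-sequencing samples and negative if it turned up only in the input.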

Row | Variant | antigen binding call
1 | VETEGAGA | no binding
2 | SREAADGV | no binding
3 | AETTDSWV | no binding
4 | FGATSVSF | no binding
5 | SARTDFWF | no binding
6 | ARAETDVY | no binding
7 | YRRRGSAS | binds
8 | YRRRGSVS | binds
9 | YRRRSSSS | binds
10 | YRRRGALS | binds
11 | DARGGSSS | no binding
12 | VTEENDGY | no binding
13 | FAEGDDVY | no binding
14 | ATTKSDVA | no binding
15 | YARETDGA | no binding
16 | DAGAADGA | no binding
17 | YRRRGSGS | binds
18 | YRRRGASS | binds
19 | DAEATDVA | no binding
20 | VAEKGAGD | no binding
21 | YREKGAGD | binds
22 | YRAKGSGD | binds
23 | YRAKGAGD | binds
24 | YKEKGAVD | no binding

Row | Variant | antigen binding call
25 | YRAGTSGD | binds
26 | DGGEGVVY | no binding
27 | AKRGAFAD | no binding
28 | VGGKNSVD | no binding
29 | VKGRADAD | no binding
30 | YRRKGAGD | binds
31 | YRAGASGD | binds
32 | YAAGASVD | no binding
33 | YRAGSSGD | binds
34 | VKEADDVA | no binding
35 | YRERSSLD | binds
36 | YRGRTSLD | binds
37 | YREGGSLD | binds
38 | VTEGGSVD | no binding
39 | DAEGGSLD | no binding
40 | YREGGSVD | binds
41 | VTTKSDVF | no binding
42 | AETKGDVY | no binding
43 | SAGEGDGV | no binding
44 | VKKRGAWS | binds
45 | AKKRGAWS | binds
46 | AAKRGSWV | no binding
47 | FKKRGAWS | binds
48 | AERRGSWS | no binding

Row | Variant | antigen binding call
49 | YKTRSAWS chain 1 M48I | no binding
50 | FKTEGFVS | no binding
51 | YARGADGS | no binding
52 | VKEKGAWS | no binding
53 | FAKRGAWS | no binding
54 | YKRGAAWS | binds
55 | VKEKGAWV | no binding
56 | DATGGDVF | no binding
57 | YERTTDLS | no binding
58 | VGGTSDGD | no binding
59 | VTEEGDWV | no binding
60 | ATKGAAVA | no binding
61 | YEKGGAWS | no binding
62 | YKKRGAWS | binds
63 | VTTKSAGV | no binding
64 | DAEATSLV | no binding
65 | YRRGSSAA | binds
66 | YRRGGSAA | binds
67 | VTGEDDVD | no binding
68 | VKAGGDAV | no binding
69 | VAARGAAV | no binding
70 | VKARGSAF | binds
71 | VKGRASAF | no binding
72 | VKARGSAV | binds

Row | Variant | antigen binding call
73 | VAARGDAA | no binding
74 | VEEEGSAV | no binding
75 | VKARGAAV | binds
76 | VKAGDAAV | no binding
77 | SGREGDSA | no binding
78 | DGGGNVSD | no binding
79 | DEGGTDWV | no binding
80 | SAREGYSV | no binding
81 | DEARNAGA | no binding
82 | FRGRGSGV | binds
83 | FRTRSSGV | binds
84 | FRAGSSGV | binds
85 | FRTADVGV | no binding
86 | FRGRSSGV | binds
87 | VTKGGSSA | no binding
88 | SEKKADWA | no binding
89 | VTTKSDVA | no binding
90 | VRTEDDVY | no binding
91 | FKGRGSGV | binds
92 | SEGRGSGV | no binding
93 | VGGTSSSV | no binding
94 | VRGTGDWD | no binding
95 | VRGTGSAD | no binding
96 | VRGTGSWD | binds

Row | Variant | antigen binding call
97 | VRGEGSWD | binds
98 | YTEGDDGV | no binding
99 | YTGGDDWV | no binding
100 | DEGTDYAA | no binding
101 | FKGRGAWS | binds
102 | FKGRGAGS | binds
103 | FKTGDAWS | no binding
104 | FKGRGDGS | no binding
105 | DATGGDGA | no binding
106 | DKGGSSLD | no binding
107 | YEGTGSAD | no binding
108 | YTGTSSAD | no binding
109 | YKGGSSAD | binds
110 | YKGGSSLD | binds
111 | DATGGSSA | no binding
112 | YRRGDFWA | no binding
113 | YKRGDAWA | binds
114 | YKRGSAWD | binds
115 | YKRGDAWD | binds
116 | YTRGNAWA | no binding
117 | YKRAAVWD | no binding
118 | VEGRGAVY | no binding
119 | YKGRGAAY | binds
120 | VKGRGAAY | binds

Row | Variant | antigen binding call
121 | VKGTGVAY | no binding
122 | YAGETFGA | no binding
123 | SETGGFVV | no binding
124 | DGGENDVY | no binding
125 | YRKGGSGY | binds
126 | ARTKGSGY | no binding
127 | YTKEASGY | no binding
128 | YRRKGSGY | binds
129 | FRGRGAAY | binds
130 | FRGRGSSY | binds
131 | FRGRGSAY | binds
132 | YRGRGSAY | binds
133 | YEGGADVF | no binding
134 | DAGAADAV | no binding
135 | DTGTGSWD | no binding
136 | VTEGGDAA | no binding
137 | FKGRGAAY | binds
138 | FTGRGAAA | binds
139 | FTGRGAVA | no binding
140 | FTRAGAAA | no binding
141 | SEARSDSV | no binding
142 | DRAGDDGY | no binding
143 | YRAGDSGY | binds
144 | VRAGDSGY | binds

Row | Variant | antigen binding call
145 | VKAGDAVY | no binding
146 | YTGTSDLA | no binding
147 | YRGRGVGA | binds
148 | FRGRGYGA | no binding
149 | FRGRGAGA | binds
150 | FRGRGVGA | binds
151 | ARGGDDGA | no binding
152 | VGGTGSGA | no binding
153 | VRGTGSGA | binds
154 | VKGKGDLA | no binding
155 | VRGKGSLA | binds
156 | VAEKGSGA | no binding
157 | VRGKGSGA | binds
158 | ATGTGSGA | no binding
159 | VGGTSSGA | no binding
160 | VTGEDSLA | no binding
161 | FERTSVWF chain 1 L45F | no binding
162 | SAGGDYVF | no binding
163 | YTGEGDGV | no binding
164 | DREEGDAV | no binding
165 | YTGEGSWV | binds
166 | YRGRSAWV | binds
167 | YRGESAWV | binds
168 | YTTRGSWV | no binding

Row | Variant | antigen binding call
169 | YRGEGDAA | no binding
170 | YRGEGDAV | binds
171 | VTKAASWV | no binding
172 | SEEASAVY | no binding
173 | DKTGDDGS | no binding
174 | YRGEGAWV | binds
175 | YRGRDASA | binds
176 | YRGRSASS | binds
177 | VEGAAAGS | no binding
178 | YRGRDDLA | no binding
179 | YRGAAASS | binds
180 | YRGRDSSS | binds
181 | ATGEGDGV | no binding
182 | SEARSFGV | no binding
183 | YRGRSAGS | binds
184 | YRGRDASS | binds
185 | DAGGASGV | no binding
186 | VERASAVV | no binding
187 | VRRRGAGV | binds
188 | VRGTDAVV | no binding
189 | VRGTDAGV | no binding
190 | VRRRGAVV | binds
191 | SGRGNSGV | no binding
192 | DARADSGV | no binding

Row | Variant | antigen binding call
193 | AARADDGV | no binding
194 | YRAKGAGV | binds
195 | YRTRDSGV | binds
196 | YRTKGSGV | binds
197 | YGAKGDGV | no binding
198 | YRAKGSGV | binds
199 | DTGTGASD | no binding
200 | VAGGDAGV | no binding
201 | AREEGFSV | no binding
202 | DRAGDDVV | no binding
203 | YRAKGAVV | binds
204 | ARAGDAVV | no binding
205 | YRAGDAVV | binds
206 | AARADSSA | no binding
207 | VGGGADVA | no binding
208 | VTTKSAAA | no binding
209 | VTKTGAAA | binds
210 | YTGTSDAV | no binding
211 | YTKTGDAV | binds
212 | VTKTGDAV | binds
213 | VTAGSDAV | no binding
214 | VTGTGDAV | no binding
215 | VTKTGDVA | no binding
216 | YTERGDAV | no binding
